The subject of one experiment is Staphylococcus aureus. The settings on record: Concentration 32 ug.mL-1;; ASSAY_TEST Inhibition of Bacterial Growth; detection method Absorption (OD600); MEDIA CAMHB; plate type 384well; NBS; CORNING #3640; time 18 hr.
The next experiment concerns Escherichia coli. Particulars: Concentration 32 ug.mL-1;; ASSAY_TEST Inhibition of Bacterial Growth; detection method Absorption (OD600); MEDIA CAMHB; plate type 384well; NBS; CORNING #3640; time 18 hr.

For 36 compounds, Inhibition results are on record in ChEMBL document CHEMBL4513146, “CO-ADD screening of Karazin Kharkiv National University (Ukraine) compounds”.

Measured potencies and affinities stand elsewhere.

As for `COc1cc(NC(=O)Cn2nc3n(CCc4ccccc4)c(=O)c4ccccc4n3c2=O)cc(OC)c1`, the Inhibition was 8.09% with Staphylococcus aureus and -2.27% in the experiment with Escherichia coli.
Taken in the same sequence, the figures for `COc1ccc(NC(=O)Cn2nc3c(Sc4cccc(C)c4)nccn3c2=O)cc1Cl` were -3.33% and -13.54%.
Taken in the same sequence, the figures for `CC(C)c1ccc(NC(=O)CSc2nnc3c(=O)n(-c4ccccc4)ccn23)cc1` were 3.45% and -7.12%.
On the same counts, the results for `O=C(Cn1nc2ccc(-c3ccccc3)nn2c1=O)Nc1ccc(F)cc1` are 1.63% and -4.86%.
For the compound `CC(C)c1nnc2c(=O)n(CC(=O)Nc3ccc4c(c3)OCO4)c3ccccc3n12`, the Inhibition in the experiment on Staphylococcus aureus is -1.02%; in the experiment with Escherichia coli it was -3.49%.
On the same counts, the results for `CC(C)c1nnc2c(=O)n(CC(=O)Nc3ccc(Cl)cc3)c3ccccc3n12` are 11.52% and 1.04%.
Taken in the same sequence, the figures for `O=C(Cn1nc2ccc(Sc3cccc(F)c3)nn2c1=O)NCc1ccc(C(F)(F)F)cc1` were 12.64% and -0.57%.
On the same counts, the results for `COc1ccc(Cl)cc1NC(=O)Cn1nc2ccc(Sc3ccccc3)nn2c1=O` are -3.52% and -9.25%.
Consider `COc1ccc(NC(=O)Cn2nc3c4c5c(sc4ncn3c2=O)CCCC5)cc1`, for which the results for the Inhibition in the experiment on Staphylococcus aureus and in the experiment on Escherichia coli were 2.3% and -5.34%, respectively.
On the same counts, the results for `COc1cc(NC(=O)Cn2nc3c(Sc4cccc(F)c4)nccn3c2=O)cc(OC)c1` are 9.3% and -0.8%.
With `CCc1ccc(N(Cc2ccccc2)S(=O)(=O)c2cccn3cnnc23)cc1`, the values for the Inhibition with Staphylococcus aureus and in the experiment with Escherichia coli were 5.64% and -1.12%, respectively.
Taken in the same sequence, the figures for `COc1ccc2[nH]cc(C(=O)CSc3nnc4c(=O)n(-c5cccc(Cl)c5C)ccn34)c2c1` were 18.84% and 2.67%.
On the same counts, the results for `COc1cccc(NC(=O)Cn2c(=O)c3nnc(C(C)C)n3c3ccccc32)c1` are 22.3% and 0.77%.
On the same counts, the results for `Cc1ccc(Cn2nc3c(=O)n(-c4cccc(Cl)c4C)ccn3c2=O)cc1` are 8.26% and -3.14%.
Turning to `O=c1c2sccc2n2c(=O)n(Cc3ccccc3F)nc2n1Cc1cccs1`, the Inhibition with Staphylococcus aureus is given as -3.2%; with Escherichia coli it was -12.46%.
On the same counts, the results for `O=c1n(Cc2cc(F)cc(F)c2)nc2ccc(-c3ccccc3)nn12` are 8.62% and -1.58%.
Taken in the same sequence, the figures for `COc1ccc(-c2cc3c4nnc(CCC(=O)NCCc5ccccc5)n4ccn3n2)cc1` were 6.36% and 2.69%.
On the same counts, the results for `COc1ccc(Cl)cc1NC(=O)Cn1nc2c3cc(-c4ccc(C)cc4)nn3ccn2c1=O` are 13.21% and 3.02%.
Consider `CCOc1ccc(NC(=O)Cn2nc3c4cc(-c5ccc(Cl)cc5)nn4ccn3c2=O)cc1`, for which the Inhibition was 0.29% in the experiment on Staphylococcus aureus and -4.33% with Escherichia coli.
Turning to `Cc1ccc(Oc2nccn3c(=O)n(CC(=O)Nc4ccc5c(c4)OCO5)nc23)cc1`, the Inhibition with Staphylococcus aureus was 6.26%; in the experiment on Escherichia coli, -6.61%.
Taken in the same sequence, the figures for `COc1ccc(Cn2nc3ccc(-c4ccc(Cl)cc4)nn3c2=O)cc1F` were 12.92% and 0.48%.
Taken in the same sequence, the figures for `O=C(CSc1nnc2c(=O)n(-c3ccc(Br)cc3)ccn12)c1ccc(F)cc1` were 0.43% and -3.19%.
Taken in the same sequence, the figures for `CCc1nnc2c(SCC(=O)Nc3cccc(Br)c3)nc3ccccc3n12` were 1.73% and -7.45%.
For the compound `Cc1cc(C)c(NC(=O)Cn2nc3ccc(-c4ccc(C)c(C)c4)nn3c2=O)c(C)c1`, the Inhibition in the experiment on Staphylococcus aureus was -8.09%; in the experiment with Escherichia coli it was -15.6%.
Taken in the same sequence, the figures for `O=c1c2nn(Cc3c(F)cccc3Cl)c(=O)n2ccn1-c1ccccc1` were -4.83% and 2.37%.
As to `COc1ccccc1-n1ccn2c(SCc3cc(C)ccc3C)nnc2c1=O`, the Inhibition in the experiment on Staphylococcus aureus is given as 12.05%; with Escherichia coli, -5.03%.
Taken in the same sequence, the figures for `CC(=O)c1ccc(NC(=O)Cn2nc3ccc(-c4ccc(C)cc4)nn3c2=O)cc1` were 10.69% and -3.43%.
Taken in the same sequence, the figures for `COc1cccc(-n2ccn3c(SCc4cccc(F)c4)nnc3c2=O)c1` were 11.5% and -8.02%.
As to `CC(=O)c1ccc(N2CCN(C(=O)CCc3nnc4c5cc(-c6ccccc6)nn5ccn34)CC2)cc1`, the Inhibition with Staphylococcus aureus was 11.68%; with Escherichia coli it was 2.66%.
As for `COc1ccc(NC(=O)c2ccc3nn(CC(=O)Nc4cccc(OC)c4)c(=O)n3c2)cc1`, the Inhibition in the experiment on Staphylococcus aureus was 15.63%; in the experiment on Escherichia coli it was 0.97%.
Regarding `COc1ccccc1Cn1c(=O)c2sccc2n2c(=O)n(Cc3ccccc3)nc12`, the Inhibition in the experiment with Staphylococcus aureus was 4.84%; with Escherichia coli, -5.32%.
With `Cc1ccc(-c2ccc3nn(CC(=O)N4CCN(c5ccccc5)CC4)c(=O)n3n2)cc1C`, the Inhibition was found to be 8.01% with Staphylococcus aureus and 2.66% in the experiment on Escherichia coli.
On the same counts, the results for `CCc1cccc(NC(=O)Cn2nc3ccc(SC(C)C)nn3c2=O)c1` are 3.75% and -0.03%.
On the same counts, the results for `CC1CCCN(c2nccn3c(=O)n(CC(=O)Nc4ccc(Br)cc4F)nc23)C1` (configuration not stated) are 12.44% and 0.2%.
Taken in the same sequence, the figures for `Cc1ccc(Oc2nccn3c(=O)n(CC(=O)Nc4ccccc4Br)nc23)cc1` were 10.09% and -0.96%.
In the case of `COc1ccccc1NC(=O)Cn1nc2c3cc(-c4ccc(Cl)cc4)nn3ccn2c1=O`, the results for the Inhibition with Staphylococcus aureus and in the experiment with Escherichia coli were 5.68% and -3.99%, respectively.
